Measured values reported in PubChem BioAssay AID651839 (Vanderbilt Specialized Chemistry Center, 2012).
Results with a measured potency or affinity are listed apart.

Each compound was assayed against Metabotropic glutamate receptor 3 (Rattus norvegicus) (UniProt P31422) (assay: inhibition of rat mGlu3 glutamate signaling – HEK/GIRK cells, thallium flux, dose response (AID 651839)). Details: HEK293 GIRK rat mGlu3, thallium flux fluorescence; series mostly up to 30 µM; percent of glutamate max response: at the top concentration;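 active = compounds whose mean inhibitory potency against the glutamate signal is under 30 µM; inactive = the rest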.
Sequence of Metabotropic glutamate receptor 3 (Rattus norvegicus) (P31422 whole entry, looked up): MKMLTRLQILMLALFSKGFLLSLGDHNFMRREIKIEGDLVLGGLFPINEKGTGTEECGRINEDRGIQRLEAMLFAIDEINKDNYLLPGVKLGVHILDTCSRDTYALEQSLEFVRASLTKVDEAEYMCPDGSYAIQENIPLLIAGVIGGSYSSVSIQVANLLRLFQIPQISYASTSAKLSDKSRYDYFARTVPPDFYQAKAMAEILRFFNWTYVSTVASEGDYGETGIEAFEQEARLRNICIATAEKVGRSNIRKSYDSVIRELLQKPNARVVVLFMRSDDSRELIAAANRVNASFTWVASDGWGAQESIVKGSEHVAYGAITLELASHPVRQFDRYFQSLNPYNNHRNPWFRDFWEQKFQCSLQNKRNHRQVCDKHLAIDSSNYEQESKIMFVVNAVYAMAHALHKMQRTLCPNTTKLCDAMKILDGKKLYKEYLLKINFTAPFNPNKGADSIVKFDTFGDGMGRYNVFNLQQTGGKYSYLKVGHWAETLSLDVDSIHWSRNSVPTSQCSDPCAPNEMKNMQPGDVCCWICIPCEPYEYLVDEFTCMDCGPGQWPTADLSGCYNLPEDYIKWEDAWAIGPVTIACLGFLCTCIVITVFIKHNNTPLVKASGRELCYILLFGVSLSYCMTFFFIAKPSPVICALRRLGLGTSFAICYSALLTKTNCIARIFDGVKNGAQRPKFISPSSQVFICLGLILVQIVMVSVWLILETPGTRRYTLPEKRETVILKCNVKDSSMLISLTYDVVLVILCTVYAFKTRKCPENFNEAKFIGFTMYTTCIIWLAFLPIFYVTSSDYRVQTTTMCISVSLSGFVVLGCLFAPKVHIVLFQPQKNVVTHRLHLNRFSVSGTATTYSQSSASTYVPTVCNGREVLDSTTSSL

Percent of glutamate max response, inactive:
COc1ccc(C#Cc2ccc(C(=O)NCCC(C)(C)C)cc2)c(F)c1 95
COc1ccc(COc2ccc(C(=O)N3CC[C@@H](O)C3)cc2)cc1 86
COc1ccc(COc2ccc(C(=O)N3CCC(OC)C3)cc2)cc1 (stereo not given) 93.4
COc1ccc(C#Cc2ccc(C(=O)NCC(C)(C)O)cc2)c(F)c1 82.2
COc1ccc(COc2ccc(C(=O)N3CCCC(OC)C3)cc2)cc1 (stereo not given) 83.7
COc1ccc(COc2ccc(C(=O)N3CCC(CO)C3)cc2)cc1 (stereo not given) 88.3
COc1ccc(COc2ccc(C(=O)N3CC[C@H](O)C3)cc2)cc1 91.9
O=C(c1ccc2cc(-c3ccncc3)ccc2c1)N1CCCC(CO)C1 (stereo not given) 98.1
COc1ccc(C#Cc2ccc(C(=O)NC(C)(C)CO)cc2)c(F)c1 90.1
COc1ccc(COc2ccc(C(=O)NCCC(C)(C)C)cc2)cc1 83.7
